Test results published in publication PMC4336329 (PLoS ONE, 2015).
The whole screen tested about 310,000 compounds, of which about 14,000 (4.5%) showed an effect of 50% or more. The effect is printed as a negative number. The sample as a whole holds a higher share of strong results than the screen did.

biological target: human ether-à-go-go-related gene (hERG) potassium channel (human, UniProt Q12809); experiment: primary screen, population patch clamp on CHO cells stably expressing hERG; higher = less effect of the substance
Sequence (Q12809 whole entry, looked up): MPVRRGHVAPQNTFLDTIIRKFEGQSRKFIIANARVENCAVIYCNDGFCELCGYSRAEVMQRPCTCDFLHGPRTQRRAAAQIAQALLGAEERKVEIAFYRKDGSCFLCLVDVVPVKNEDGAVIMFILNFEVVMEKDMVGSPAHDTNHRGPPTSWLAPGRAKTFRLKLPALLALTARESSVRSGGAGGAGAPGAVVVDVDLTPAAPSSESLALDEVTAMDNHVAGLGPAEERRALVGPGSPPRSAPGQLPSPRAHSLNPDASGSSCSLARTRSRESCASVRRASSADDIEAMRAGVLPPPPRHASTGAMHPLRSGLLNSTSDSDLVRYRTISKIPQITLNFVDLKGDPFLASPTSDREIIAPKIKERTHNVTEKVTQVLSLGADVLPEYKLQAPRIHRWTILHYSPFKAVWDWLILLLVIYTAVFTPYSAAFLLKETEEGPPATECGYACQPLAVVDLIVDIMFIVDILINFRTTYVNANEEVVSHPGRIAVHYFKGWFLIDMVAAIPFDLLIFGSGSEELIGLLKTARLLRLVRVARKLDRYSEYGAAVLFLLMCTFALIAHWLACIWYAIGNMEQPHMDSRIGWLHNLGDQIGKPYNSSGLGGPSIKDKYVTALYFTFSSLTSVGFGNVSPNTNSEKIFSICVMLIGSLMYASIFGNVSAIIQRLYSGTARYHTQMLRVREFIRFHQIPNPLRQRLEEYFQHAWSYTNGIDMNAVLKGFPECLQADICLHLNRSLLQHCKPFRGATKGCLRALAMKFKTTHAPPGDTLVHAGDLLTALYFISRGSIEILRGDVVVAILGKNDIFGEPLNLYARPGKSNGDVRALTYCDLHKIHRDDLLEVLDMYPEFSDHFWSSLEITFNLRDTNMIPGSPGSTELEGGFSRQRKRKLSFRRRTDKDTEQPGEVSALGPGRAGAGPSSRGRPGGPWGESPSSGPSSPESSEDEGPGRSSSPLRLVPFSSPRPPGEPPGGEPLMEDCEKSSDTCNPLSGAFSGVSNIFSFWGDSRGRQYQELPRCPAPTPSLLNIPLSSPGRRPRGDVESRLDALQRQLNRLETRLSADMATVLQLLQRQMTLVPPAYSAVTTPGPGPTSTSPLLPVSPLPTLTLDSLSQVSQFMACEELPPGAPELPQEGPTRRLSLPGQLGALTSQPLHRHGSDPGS
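Also: peak tail current of the secondary pulse compared with the same well before compound.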

Structure (SMILES) | hERG current change (%, negative = inhibition) at 10uM
COc1ccc(CN(C)C(=O)Cn2ccc(NC(=O)OCc3ccccc3)nc2=O)cc1OC | -20.4%
COc1ccc(CNC(=O)CCN2C(=O)c3ccncc3C2=O)cc1OC | 13%
CCCn1c(=O)c2c(nc3n2CCCN3CCc2ccccc2)n(C)c1=O | -65.4%
COc1ccc(CCNC(=O)c2cccc(S(=O)(=O)NC(C)c3ccccc3)c2)cc1 (stereo not shown) | 6.04%
COc1ccc(CN(C)C(=O)C2CCN(C(=O)Nc3ccccc3)CC2)cc1 | -16.3%
O=C(Nc1cccc(Cl)c1)Nc1cc(S(=O)(=O)N2CCOCC2)ccc1N1CCCC1 | -38.9%
COc1ccc(C)cc1NC(=O)CCNS(=O)(=O)c1cccc(C(F)(F)F)c1 | -27.6%
CCOc1cc(CNCc2ccccc2)ccc1OCc1ccc(Cl)cc1.Cl | -33.1%
CCCc1cnc(N2CCN(C(=O)c3ccc(F)cc3)CC2)nc1 | -43.1%
CCN1CCN(CC(=O)Nc2cc(F)ccc2C)CC1 | -46.2%
COc1ccc(C2CC3(CC(C)(C)NC(SC)=N3)Oc3cc(O)cc(C)c32)cc1.I (stereo not shown) | -74.3%
Cc1nc2ccccc2c(=O)n1-c1ccc(Cl)cc1[N+](=O)[O-] | 10.1%
CCC1C(=O)CC(c2ccccc2)NC1c1ccccc1 (stereo not shown) | -21.4%
CCOc1ccc(NC(=O)C(CC(=O)O)Cc2ccccc2)cc1 (stereo not shown) | 5.94%
O=C(CSc1nc2ccsc2c(=O)n1CC1CCC(C(=O)O)CC1)c1ccc(Cl)cc1 (stereo not shown) | 33.9%
Cl.NCC(O)(c1ccc(Cl)cc1)c1ccc(Cl)cc1 | -5.47%
C/C(=N/Nc1ccnc2cc(Cl)ccc12)c1ccc(O)cc1 | -6.2%
COc1ccc2nc(/N=C/c3c(O)n(-c4cccc(Cl)c4)c(=O)[nH]c3=O)sc2c1 | 2.53%
Cc1nonc1OCC(C)(COc1nonc1C)NC(=O)c1ccc(Cl)cc1 | -61.1%
COc1cccc(C(=O)NC2CC3CCCC(C2)N3CC(=O)Nc2ccc(N(C)C)cc2)c1 (stereo not shown) | -49.3%
O=C1CC(=C(c2ccccc2)c2ccccc2)C(=O)N1CCCCN1CCN(c2ccccc2)CC1 | -63.3%
Cc1ccc(N(CC(O)CN2CCOCC2)S(=O)(=O)c2ccc3ccccc3c2)cc1 (stereo not shown) | -67.4%

Structure (SMILES) | hERG current change (%, negative = inhibition) at 10uM
CCc1nn(CC(=O)N2CCN(c3cc(C)ccc3C)CC2)c(=O)c2cc3occc3n12 | 13%
CC(Sc1nc2cc([N+](=O)[O-])ccc2n1-c1cccc(C(F)(F)F)c1)C(=O)NC(N)=O (stereo not shown) | 13.6%
[O-][n+]1c2cc(C(F)(F)F)ccc2c2n1CCN=C2c1ccc(Cl)cc1 | -55.6%
CC(CCc1ccccc1)NC(=O)Cc1ccccc1 (stereo not shown) | 2.65%
CC1=NC(Nc2nc(C)c3ccccc3n2)=NC(C)(C)C1 | -69.4%
O=C(NCCCN1CCOCC1)c1cc2c(s1)-c1ccccc1OC2 | -44.5%
CC(NC(=O)c1nn(C)c(=O)c2ccccc12)c1ccc(F)cc1 (stereo not shown) | -3.84%
CC(C)Oc1ccc(C2CC(=O)N(c3ccccc3)C2=O)cc1 (stereo not shown) | 6.47%
CC1CCCN(C(=S)Nc2ccc3nc4n(c(=O)c3c2)CCCCC4)C1 (stereo not shown) | -66.1%
CC(=O)N1CSCC1C(=O)NNS(=O)(=O)c1cccc(C(F)(F)F)c1 (stereo not shown) | 8.58%
Cn1nnnc1SC1CC(=O)N(c2ccccc2)C1=O (stereo not shown) | 2.48%
COc1cc(NC(=S)NC(=O)c2ccccc2C)ccc1NC(=O)c1cccs1 | -1.24%
CC1CCN(C(=O)CNC(=O)Cc2ccccc2)CC1 | 9.53%
O=C(CSc1nc(-c2ccc(Cl)cc2)[nH]c(=O)n1)Nc1cccc(Cl)c1 | 22.3%
COc1ccc(Cl)cc1NC(=S)N(Cc1cccnc1)Cc1ccco1 | -73.8%
CC(=O)OC1c2c(ccc3ccc(=O)oc23)OC(C)(C)C1OC(=O)CC(C)C (stereo not shown) | -30.4%
Cc1cccnc1NC(=O)c1ccc(Cl)c(S(=O)(=O)N2CCCC2)c1 | -9.58%
CCc1cccc(CC)c1NC(=O)C1CN(S(=O)(=O)c2ccccc2)CCN1S(=O)(=O)c1ccccc1 (stereo not shown) | 9.16%
C=CCC(=O)N1CCCC(CO)(Cc2ccc(F)cc2F)C1 (stereo not shown) | 0.892%
Cc1nnc2ccc(N3CCN(C(=O)c4ccccc4)CC3)nn12 | -0.844%
CN(C)CCCN(C(=O)CCS(=O)(=O)c1ccccc1)c1nc2cc3c(cc2s1)OCO3.Cl | -60%
